Experiment [1] in a line: qHTS for Inhibitors of the Functional Ribonucleoprotein Complex (vRNP) of Lassa (LASV) Arenavirus: LASV Primary Screen - GLuc reporter signal (AID 1347082; calls by dose curve; tested in HEK293 reporter line; also: % is scaled to controls: 0 for no effect and ±100 for the full control effect; nearly all actives have a fitted effect of over 60% in size). (In general: Quantitative high-throughput screening tests each substance at several concentrations.)
Experiment [2] can be described thus: qHTS for Inhibitors of the Functional Ribonucleoprotein Complex (vRNP) of Lassa (LASV) Arenavirus: Viability assay - alamar blue signal for LASV Primary Screen (AID 1347083; calls by dose curve; tested in HEK293 reporter line; also: nearly all actives have a fitted effect of over 80% in size; also: potency is read from the fitted curve at half-maximal effect).
A short description of experiment [3]: qHTS for Inhibitors of the Functional Ribonucleoprotein Complex (vRNP) of Lymphocytic Choriomeningitis Arenaviruses (LCMV): Viability assay - alamar blue signal for LCMV Primary Screen (AID 1347085; calls by dose curve; tested in HEK293 reporter line; also: nearly all actives have a fitted effect of over 80% in size; also: potency is read from the fitted curve at half-maximal effect).
Experiment [4] can be described thus: Primary qHTS for Huh7 cytotoxicity: counterscreen for inhibitors of MERS-S pseudotyped particle cell entry (AID 1479147). As to conditions: outcome: dose series up to 57.1 µM unless noted.
The nature of experiment [5]: Primary qHTS for inhibitors of MERS-S pseudo-typed particle cell entry (AID 1479149). Also: nearly all actives have a fitted effect of over 60% in size.
A short description of experiment [6]: Primary qHTS for Vero E6 cytotoxicity: counterscreen for inhibitors of SARS-S pseudo-typed particle cell entry (AID 1479150). Conditions: outcome: dose series up to 57.1 µM unless noted.
The nature of experiment [7]: Cytotoxicity counterscreen for inhibitors of SARS-CoV-2 cell entry (AID 1645845). Also: nearly all actives have a fitted effect of over 50% in size. Summed up: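 HEK293-ACE2 cells (Expi293F stably expressing human ACE2) seeded overnight, then compound for 1 h plus 48 h at 37C. Viability as ATP content by luminescence; normalized to wells with cells and media-only wells.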
Background: A counterscreen serves to expose hits that act by an unwanted route or on another target.

For experiment [8], the target named is Alpha-galactosidase (Coffea arabica) (UniProt Q42656). As to the kind of experiment: Counterscreen for Glucocerebrosidase Inhibitors: qHTS Assay for Coffee Bean alpha-Galactosidase at pH 4.5 (AID 957; active = well fitted curve in the direction sought with a large enough effect; an effect the other way counts as inactive or inconclusive;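 also: plate controls were enzyme alone for no effect and no enzyme for full effect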). The method, boiled down: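 Green coffee bean enzyme (2 nM final) was incubated with compounds (0.7 nM to 77 uM) and 4-methylumbelliferyl alpha-D-galactopyranoside (80 uM final) in 50 mM citric acid, 0.005% Tween-20, pH 4.5, 20 min at room temperature; AC50 from Hill fits.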

Experiment [9] has the same target. As to the kind of experiment: Counterscreen for Glucocerebrosidase Inhibitors: qHTS Assay for Coffee Bean alpha-Galactosidase at pH 5.9 (AID 998; active = well fitted curve in the direction sought with a large enough effect; an effect the other way counts as inactive or inconclusive;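 also: plate controls were uninhibited enzyme for no effect and no-enzyme basal signal for full effect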). Summed up:
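Green coffee bean enzyme (2 nM) with 4-methylumbelliferyl alpha-D-galactopyranoside (80 uM) in 50 mM citric acid, 0.005% Tween-20, pH 5.9, 20 min at room temperature; compounds 0.7 nM–77 uM. Stopped at pH 10, fluorescence Ex365/Em440; Hill-fit AC50.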

Experiment [10] has as its target Nucleoprotein (Lymphocytic choriomeningitis virus (strain Armstrong)) (UniProt P09992). As to the kind of experiment: qHTS for Inhibitors of the Functional Ribonucleoprotein Complex (vRNP) of Lymphocytic Choriomeningitis Arenaviruses (LCMV): LCMV Primary Screen - GLuc reporter signal (AID 1347086). Also: % is scaled to controls: 0 for no effect and ±100 for the full control effect; nearly all actives have a fitted effect of over 70% in size.
Experiment [11] in a line: Primary qHTS to identify inhibitors of SARS-CoV-2 cell entry (AID 1645846). Also: nearly all actives have a fitted effect of over 45% in size. As to conditions: activity change, negative = inhibition: at 57.1 µM (top of the series) unless noted. Summed up: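 Data are normalized to wells receiving SARS-CoV-2-S pseudoparticles and those given bald particles. Entry signal was luciferase luminescence in stable hACE2 Expi293F cells, 48 hr post-infection, after 1 hr compound pretreatment.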

The nature of experiment [12]: Validation screen for inhibitors of Lassa infection (AID 463096). Also: % is scaled to controls: 0 for no effect and ±100 for the full control effect.
Experiment [13] can be described thus: Inducers of the Endoplasmic Reticulum Stress Response (ERSR) in human glioma: Validation (AID 504836; active = well fitted curve in the direction sought with a large enough effect; an effect the other way counts as inactive or inconclusive; also: 0% is about no effect). The method, boiled down: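 Stably transfected U87-MG glioma cells carrying a GRP78-based luciferase sensor; 16 h compound incubation. Luminescence end-point read 10 min after Bright-Glo addition at room temperature.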
Experiment [14] concerns the target Cytochrome P450 3A4 (Homo sapiens) (UniProt P08684). Briefly: qHTS Assay for Inhibitors and Substrates of Cytochrome P450 3A4 (AID 884; active = well fitted curve in the direction sought with a large enough effect; an effect the other way counts as inactive or inconclusive; also: potency is read from the fitted curve at half-maximal effect; nearly all actives have a fitted effect of over 50% in size). Summed up:
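20 nM human CYP3A4 with 25 uM Luciferin-PPXE (at KM) in 200 mM KPO4, preincubated 10 min with compound; NADPH regeneration started a 60 min RT reaction. Luciferin detected by luminescence, normalized to 57 uM ketoconazole as full inhibition.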

Experiment [15] has the same target. As to the kind of experiment: qHTS Assay for Activators of Cytochrome P450 3A4 (AID 885; active = well fitted curve in the direction sought with a large enough effect; an effect the other way counts as inactive or inconclusive; also: nearly all actives have a fitted effect of over 65% in size). Summed up:
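Steps: enzyme/substrate mix dispensed; compound added, 10 min RT; NADPH regeneration solution added, 60 min RT; luciferin detection buffer stops reaction; 20 min later luminescence measured.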

For experiment [16], the target named is Cytochrome P450 2C19 (Homo sapiens) (UniProt P33261). Briefly: qHTS Assay for Inhibitors and Substrates of Cytochrome P450 2C19 (AID 899; active = well fitted curve in the direction sought with a large enough effect; an effect the other way counts as inactive or inconclusive; also: potency is read from the fitted curve at half-maximal effect; nearly all actives have a fitted effect of over 60% in size). Summed up: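 Signal comes from luciferase acting on luciferin released by CYP2C19-mediated hydroxylation of Luciferin-H EGE, 10uM (KM). Assay mix: 5nM enzyme, 50mM KPO4; 60 min at 37C with NADPH regeneration. Data normalized against 57uM ketoconazole.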

A short description of experiment [17]: qHTS profiling of the MIPE4 collection as inhibitors of Plasmodium falciparum (3D7) proliferation (AID 743344; call rule not given here;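 also: scaled between DMSO vehicle wells and 0.29 µM artemisinin as full inhibition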). Conditions: P. falciparum 3D7 in erythrocytes, SYBR Green DNA fluorescence, 72 h; at 28.5 µM (top of the series) unless noted. Summed up:
(§1)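 Erythrocytes infected with P. falciparum (0.3% parasitemia, 2.5% hematocrit) incubated with compounds 72 h at 37 C, 5% CO2. Lysis with saponin/Triton buffer containing SYBR Green I, overnight at room temperature in the dark; DNA fluorescence (485/535 nm) normalised to 0.29 uM artemisinin and DMSO.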

Experiment [18] is described as follows: qHTS profiling of the MIPE4 collection as inhibitors of Plasmodium falciparum (DD2) proliferation (AID 743345; call rule not given here). As to conditions: P. falciparum Dd2 in erythrocytes, SYBR Green DNA, 72 h; at 28.5 µM (top of the series) unless noted. The method, boiled down:
as §1

Experiment [19] in a line: qHTS profiling of the MIPE4 collection as inhibitors of Plasmodium falciparum (DD2) proliferation (Rep 2) (AID 743346; call rule not given here). As to conditions: P. falciparum Dd2 in erythrocytes, SYBR Green DNA, 72 h; at 28.5 µM (top of the series) unless noted. Summed up:
as §1

Experiment [20] in a line: qHTS profiling of the MIPE4 collection as inhibitors of Plasmodium falciparum (HB3) proliferation (AID 743347; call rule not given here;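 also: plate controls were DMSO vehicle wells for no effect and artemisinin wells for full effect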). Conditions: P. falciparum HB3 in erythrocytes, SYBR Green DNA, 72 h; at 28.5 µM (top of the series) unless noted. Summed up:
as §1

Experiment [21] in a line: Confirmatory qHTS for VERO E6 Cytotoxicity Assay: Counterscreen for SARS-CoV-2 CPE Assay (AID 1508605). Also: potency is read from the fitted curve at half-maximal effect; nearly all actives have a fitted effect of over 60% in size.

Structures are written as SMILES. Results filed as inconclusive are left out. Calls of active or inactive are those of the source. Unless noted, calls follow the shape of the full dose curve.

Alpha-galactosidase (Coffea arabica), sequence (Q42656 whole entry, looked up): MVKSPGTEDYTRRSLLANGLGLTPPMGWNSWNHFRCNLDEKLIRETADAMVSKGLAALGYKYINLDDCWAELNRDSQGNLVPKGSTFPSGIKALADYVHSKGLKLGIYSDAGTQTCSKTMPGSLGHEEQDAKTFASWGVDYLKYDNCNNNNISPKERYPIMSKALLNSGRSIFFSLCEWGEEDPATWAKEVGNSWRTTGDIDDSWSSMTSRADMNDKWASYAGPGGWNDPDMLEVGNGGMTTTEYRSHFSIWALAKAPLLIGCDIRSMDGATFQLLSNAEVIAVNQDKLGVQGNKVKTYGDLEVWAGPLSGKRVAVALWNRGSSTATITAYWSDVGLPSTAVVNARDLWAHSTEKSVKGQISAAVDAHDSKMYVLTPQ
Cytochrome P450 3A4 (Homo sapiens), sequence (P08684 whole entry, looked up): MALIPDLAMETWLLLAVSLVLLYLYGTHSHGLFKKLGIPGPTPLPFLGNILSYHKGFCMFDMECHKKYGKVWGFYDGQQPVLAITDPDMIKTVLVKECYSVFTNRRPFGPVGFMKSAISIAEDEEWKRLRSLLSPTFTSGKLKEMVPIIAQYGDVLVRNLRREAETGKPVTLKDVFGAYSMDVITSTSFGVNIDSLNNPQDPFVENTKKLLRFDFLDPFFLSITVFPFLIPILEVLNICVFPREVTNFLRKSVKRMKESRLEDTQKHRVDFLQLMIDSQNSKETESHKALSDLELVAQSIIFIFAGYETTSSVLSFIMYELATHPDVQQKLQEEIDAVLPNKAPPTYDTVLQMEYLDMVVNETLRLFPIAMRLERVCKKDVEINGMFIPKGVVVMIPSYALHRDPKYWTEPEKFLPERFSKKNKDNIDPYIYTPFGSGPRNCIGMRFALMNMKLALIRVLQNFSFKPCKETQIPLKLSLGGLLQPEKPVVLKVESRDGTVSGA
Nucleoprotein (Lymphocytic choriomeningitis virus (strain Armstrong)), sequence (P09992 whole entry, looked up): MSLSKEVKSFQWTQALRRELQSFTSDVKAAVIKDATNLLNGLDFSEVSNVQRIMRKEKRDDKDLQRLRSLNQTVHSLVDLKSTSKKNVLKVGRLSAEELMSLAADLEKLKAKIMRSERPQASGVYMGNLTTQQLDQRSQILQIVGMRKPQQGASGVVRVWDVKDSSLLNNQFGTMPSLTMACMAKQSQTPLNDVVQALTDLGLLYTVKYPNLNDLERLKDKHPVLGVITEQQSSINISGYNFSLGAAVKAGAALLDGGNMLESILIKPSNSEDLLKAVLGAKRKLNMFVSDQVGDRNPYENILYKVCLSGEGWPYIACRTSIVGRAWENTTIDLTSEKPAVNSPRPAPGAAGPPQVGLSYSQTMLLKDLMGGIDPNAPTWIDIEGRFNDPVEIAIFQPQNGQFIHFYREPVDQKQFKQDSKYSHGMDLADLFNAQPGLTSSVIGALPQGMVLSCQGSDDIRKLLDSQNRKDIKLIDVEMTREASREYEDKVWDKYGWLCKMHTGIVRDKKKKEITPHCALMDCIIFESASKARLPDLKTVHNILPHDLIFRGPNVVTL
Cytochrome P450 2C19 (Homo sapiens), sequence (P33261 whole entry, looked up): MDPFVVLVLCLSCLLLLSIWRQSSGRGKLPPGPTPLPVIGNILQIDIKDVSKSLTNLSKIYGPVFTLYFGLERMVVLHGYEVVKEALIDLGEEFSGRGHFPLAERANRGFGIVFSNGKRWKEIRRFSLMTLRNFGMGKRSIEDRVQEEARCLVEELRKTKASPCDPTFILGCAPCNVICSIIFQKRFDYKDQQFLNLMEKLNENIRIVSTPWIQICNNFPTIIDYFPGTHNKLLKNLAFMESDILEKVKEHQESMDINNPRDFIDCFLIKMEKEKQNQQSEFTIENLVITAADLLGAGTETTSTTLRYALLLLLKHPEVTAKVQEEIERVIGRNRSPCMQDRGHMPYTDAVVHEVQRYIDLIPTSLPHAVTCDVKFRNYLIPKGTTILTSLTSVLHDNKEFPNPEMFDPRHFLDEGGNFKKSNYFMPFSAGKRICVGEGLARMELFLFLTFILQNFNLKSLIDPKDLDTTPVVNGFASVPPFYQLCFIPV

On to `CC[C@@]1(O)C[C@H](O[C@H]2C[C@H](N(C)C)[C@H](O[C@H]3C[C@H](O)[C@H](O[C@H]4CCC(=O)[C@H](C)O4)[C@H](C)O3)[C@H](C)O2)c2c(cc3c(c2O)C(=O)c2c(O)cccc2C3=O)[C@@H]1C(=O)OC`, for which the Potency entry in experiment [1], in [5] and in experiment [7] was “inactive” in each case. Moreover, the Potency in experiment [2] and in experiment [3] was 0.344 µM (active) in each case. The result in experiment [4] and in experiment [6] was inactive.
With `N#C/C(=C\c1ccc(O)c(O)c1)C(=O)NCCc1ccccc1`, the compound was called inactive in [8] and in experiment [9]. For the same compound, the Potency result in [1], in [2], in experiment [3] and in [10] was “inactive” throughout.
Take `NC[C@H]1O[C@H](O[C@@H]2[C@@H](O)[C@@H](O[C@H]3O[C@H](CO)[C@@H](O)[C@H](N)[C@@H]3O)[C@H](N)C[C@@H]2N)[C@H](O)[C@@H](O)[C@H]1O`: the Potency entry in experiment [1], in experiment [2], in experiment [3] and in experiment [7] was “inactive” in each case. For the same compound, in [11], the activity change, negative = inhibition is -26.9%.
As for `CN(C)CCCC1(c2ccc(F)cc2)OCc2cc(C#N)ccc21` (stereo not given), the Potency entry in experiment [12], in [1], in experiment [2], in experiment [3] and in experiment [7] was “inactive” each time. The compound was called inactive in experiment [13], in [4] and in experiment [6].
As for `Nc1nc(OCc2ccccc2)c2[nH]cnc2n1`, the Potency is 7.94 µM (active) in experiment [14], 6.31 µM (active) in experiment [16] and 17.2 µM (active) in experiment [3]. Further, the Potency result in experiment [15], in experiment [12], in [1], in experiment [2], in experiment [7] and in experiment [11] was “inactive” each time. Also, the compound was classed as inactive in experiment [8], in experiment [9] and in experiment [13]. The compound further yielded a parasite growth, % of DMSO control in experiment [17] of 83.5%. In addition, in [18], the parasite growth remaining, % of DMSO control (lower = more inhibition) amounted to 103%. In experiment [19], this compound registered a parasite growth, % of control (lower = inhibition) of 72.1%. This compound also returned a growth, % of control in experiment [20] of 44%.
With `COc1cc(C[C@@H](CO)[C@H](CO)Cc2ccc(O)c(OC)c2)ccc1O`, the Potency entry in experiment [1], in [7] and in experiment [11] was “inactive” in each case. Also, the Potency is 1.72 µM (active) in experiment [2] and 2.73 µM (active) in experiment [3].
Take `COc1ccc2ccc(=O)oc2c1CC=C(C)C`: in experiment [14], the Potency was 15.8 µM (active). Further, the Potency entry in experiment [15], in experiment [1], in [2], in experiment [3] and in [10] was “inactive” throughout.
Take `Cc1c(CCOc2ccc(C(=O)O)cc2)c2cc(Cl)ccc2n1C(c1ccccc1)c1ccccc1`: the Potency result in [1], in experiment [2], in experiment [3] and in [7] was “inactive” throughout. Also, in experiment [21], the Potency was 12.6 µM (active). For the same compound, the activity change, negative = inhibition in experiment [11] was -34.5%.
On to `O=c1c2ccccc2oc2ccccc12`, for which, in experiment [14], the Potency is 12.6 µM (active). Further, the Potency result in experiment [15], in experiment [1], in experiment [2], in [3] and in [10] was “inactive” in each case.
As to `NC(=O)c1noc([C@H](CCCC2CCCCC2)CC(=O)NO)n1`, the Potency result in experiment [1], in experiment [2], in experiment [3] and in [7] was “inactive” each time. In addition, the activity change, negative = inhibition in experiment [11] is -13.6%.
In the case of `CN1CCC2(CCN3CCc4c(oc5ccccc45)C3C2)N(C)C1=O` (stereo not given), the Potency entry in experiment [12], in experiment [1], in experiment [2] and in [3] was “inactive” throughout. The outcome in [13] was inactive.
